According to PubChem BioAssay (NCI):
Compounds without any hit were thinned out: in the full panel of roughly 83,000, 20% have a hit.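 Method: cells in 96-well plates; compound added at one concentration; 48 h incubation; percent growth measured; values under 10 scored active.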 The source made the active and inactive calls.

Assays:
Experiment in all cases: NCI-60 one-dose screen, 48 h (100 = growth as untreated, 0 = no growth, -100 = all killed)
Settings in all cases: 10 µM unless noted
[1] = tested on: NCI-H23 lung
[2] = tested on: NCI-H322M lung
[3] = tested on: HOP-62 NSCLC
[4] = tested on: NCI-H460 lung
[5] = tested on: HOP-92 NSCLC
[6] = tested on: A549/ATCC NSCLC
[7] = tested on: 786-0 renal
[8] = tested on: COLO 205 colon
[9] = tested on: NCI-H522 lung

SMILES	growth [1]	growth [2]	growth [3]	growth [4]	growth [5]	growth [6]	growth [7]	growth [8]	growth [9]
O=C1[C@H]2Cc3c([nH]c4ccccc34)[C@H](c3ccc(Cl)cc3)N2C(=O)CN1C1CCN(Cc2c(Cl)cccc2Cl)CC1	86.5% (inactive)	96.9% (inactive)	80.1% (inactive)	68% (inactive)	55.1% (inactive)	66.9% (inactive)	66% (inactive)	54.8% (inactive)	
N#C/C(=C\c1ccc(N2CCCCC2)cc1)C(=O)Nc1sc2c(c1C#N)CCC2	93.8% (inactive)	99.4% (inactive)	94.7% (inactive)	74.8% (inactive)	89.4% (inactive)	90.6% (inactive)	101% (inactive)	118% (inactive)	92.7% (inactive)
COc1cc2oc(-c3cccc(NC(=O)c4cc(NC(=O)[C@H](C)N)ccc4Cl)c3)cc(=O)c2c(OC)c1OC	91.5% (inactive)	104% (inactive)	105% (inactive)	99.8% (inactive)	17.2% (inactive)	96.3% (inactive)	91.7% (inactive)	101% (inactive)	94.9% (inactive)
C/C(=N/Nc1nc(N/N=C(/C)c2ccc([N+](=O)[O-])cc2)nc(N2CCOCC2)n1)c1ccc([N+](=O)[O-])cc1	57.9% (inactive)	86.7% (inactive)	86.2% (inactive)	78.1% (inactive)	64.1% (inactive)	73.9% (inactive)	66.9% (inactive)	94.8% (inactive)	61.7% (inactive)
O=C1Nc2cc(OC(F)(F)F)ccc2Oc2ccc(-c3ccnc(N4CCNCC4)c3)cc21	27.4% (inactive)	39% (inactive)	21.6% (inactive)	-80.6% (active)	-0.729% (active)	9.42% (active)	-62.7% (active)	-80.2% (active)	-57.2% (active)
Cc1cn(-c2cc(NC(=O)c3cncc(C#Cc4cnc5ccc(O[C@H]6CCOC6)nn45)c3)cc(C(F)(F)F)c2)cn1	53.7% (inactive)	105% (inactive)	87.9% (inactive)	99.9% (inactive)	-9.26% (active)	91.7% (inactive)	105% (inactive)	69.1% (inactive)	
COc1ccc(/C(C)=C(\c2ccc(Cl)cc2)c2ccc(OCCN)cc2)cc1	82.2% (inactive)	79.3% (inactive)	106% (inactive)	60.8% (inactive)	61.6% (inactive)	88.9% (inactive)	81.7% (inactive)	32.6% (inactive)	
CCc1ccc(NC(=O)N[C@@H](Cc2cccc(F)c2)C(=O)N[C@@H]2C(=O)N3CCC[C@H]3C(=O)N3CCCC[C@H]3C(=O)N[C@@H](C)C(=O)N3C[C@H](C)C[C@H]3C(=O)O[C@H]2C)c(F)c1	31.7% (inactive)	46% (inactive)	43% (inactive)	15.4% (inactive)	-0.342% (active)	33.3% (inactive)	37.1% (inactive)	-26.4% (active)	26.8% (inactive)
Cc1ccc(S(=O)(=O)N/N=C/c2cn(-c3ccc(F)cc3)nc2-c2ccc(S(C)(=O)=O)cc2)cc1	104% (inactive)	106% (inactive)	101% (inactive)	108% (inactive)	89.7% (inactive)	101% (inactive)	100% (inactive)	107% (inactive)	95.3% (inactive)
CCN1CCN(c2cc(C(=O)Nc3nc4ccc(Oc5ccnc(C(=O)NC)c5)cc4s3)cc(C(F)(F)F)c2)CC1	89.6% (inactive)	95% (inactive)	104% (inactive)	46.4% (inactive)	91.1% (inactive)	86.5% (inactive)	70% (inactive)	59.9% (inactive)	78.7% (inactive)
COc1cc(/C=N/n2cnc3oc(-c4ccccc4)cc3c2=N)cc(CN2CCOCC2)c1O	73% (inactive)	97.5% (inactive)	74.2% (inactive)	89.8% (inactive)	63.3% (inactive)	80.1% (inactive)	45.6% (inactive)	82.4% (inactive)	61.1% (inactive)
CC1OC(O[C@@H]2[C@H](O)C(CO)OC(O[C@H]3COC(O[C@H]4CC[C@]5(C)[C@H]6CC[C@]78OC[C@@]9(CC[C@](C)(C=O)C[C@H]97)C(=O)C[C@@]8(C)[C@]6(C)CC[C@H]5C4(C)C)[C@@H](O)[C@@H]3O)[C@H]2OC2OC[C@@H](O)[C@@H](O)[C@@H]2O)[C@@H](O)[C@@H](O)[C@H]1O (some centres not stated)	94.8% (inactive)	93.3% (inactive)	75.2% (inactive)	98.5% (inactive)	79.5% (inactive)	90.6% (inactive)	95.5% (inactive)	92.6% (inactive)	87.1% (inactive)
CC1(COc2ccc3ncc(C#Cc4cncc(C(=O)Nc5cc(C(C)(C)C)on5)c4)n3n2)COC1	28.7% (inactive)	60.4% (inactive)	29.1% (inactive)	23.3% (inactive)	-22.6% (active)	47.2% (inactive)	52.3% (inactive)	61.9% (inactive)	56.9% (inactive)
O=C(Cn1cc(CN2C(=O)c3ccc([N+](=O)[O-])cc3C2=O)nn1)Nc1ccccc1Br	98.1% (inactive)	98.2% (inactive)	109% (inactive)	108% (inactive)	114% (inactive)	108% (inactive)	107% (inactive)	117% (inactive)	102% (inactive)
N#C/C(=C\c1ccc(Cl)cc1Cl)C(N)=O	104% (inactive)		101% (inactive)	106% (inactive)	122% (inactive)	109% (inactive)	101% (inactive)	117% (inactive)	93.9% (inactive)
CC(=O)c1sc(Nc2cccc(Nc3nc(C)c(C)s3)c2)nc1C	63.2% (inactive)	61.7% (inactive)	77.8% (inactive)	45.6% (inactive)	63.6% (inactive)	65.8% (inactive)	55.7% (inactive)	77.7% (inactive)	46.2% (inactive)
CNC(=O)c1cc(Oc2ccc3nc(NC(=O)c4cc(C)cc(C)c4)sc3c2)ccn1	97.2% (inactive)	103% (inactive)	98.6% (inactive)	93.1% (inactive)	9.05% (active)	89.7% (inactive)	59% (inactive)	85.4% (inactive)	84.2% (inactive)
Cc1nn(-c2ccccc2)c2nc(CCl)[nH]c(=O)c12	98.8% (inactive)	103% (inactive)	98.3% (inactive)	102% (inactive)	117% (inactive)	97.7% (inactive)	4.55% (active)	110% (inactive)	89.8% (inactive)
Cn1cc(-c2nn3cc(-c4ccncc4)nc3s2)c2cc(Cl)ccc21	44.5% (inactive)	78.3% (inactive)	67.4% (inactive)	51.5% (inactive)	0.128% (active)	64% (inactive)	89.1% (inactive)	31.9% (inactive)	46% (inactive)
